Active and inactive are the calls of the source. Rule for the calls: active = hit-call score of the fitted dose curve at least 0.9, where 1 is the maximum; inactive = score below 0.9.
Assays:
[1] = ATG_GRE_CIS: Attagene CIS-FACTORIAL HepG2 Assay for human Glucocorticoid Response Elements (GRE) (AID 2282947); details: HepG2 GRE cis-reporter, Attagene multiplex mRNA; actives raise or lower the signal
How it was run: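 Cells (HepG2) bearing transfected cis-promoter reporter transcription units were treated with chemical for 24 hours. Reporter mRNA was measured via RT-PCR with capillary electrophoresis, and activity was fitted in both directions relative to DMSO.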

[2] = ATG_M_32_CIS: Attagene CIS-FACTORIAL HepG2 Assay for M32 Transcription Factor (Internal Marker) (AID 2282949); details: HepG2 Attagene cis-factorial M32 reporter, mRNA; actives raise or lower the signal;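 note: background control marker of the multiplexed CIS panel rather than a real target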
How it was run: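 HepG2 transfectants (cis-regulated reporter transcription units) dosed 24 h. Reporter mRNA by RT-PCR plus CE, analysed as gain or loss relative to DMSO.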

[3] = target: Hypoxia-inducible factor 1-alpha (Homo sapiens) (UniProt Q16665); assay: ATG_HIF1a_CIS: Attagene CIS-FACTORIAL HepG2 Assay for human Hypoxia Inducible Factor 1 (HIF1A) (AID 2282951); details: HepG2 Attagene cis-factorial HIF1a reporter transcription; actives raise or lower the signal
How it was run: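 Endogenous-TF cis reporter readout, human HepG2 cells, 24 h incubation; mRNA detected via RT-PCR and capillary electrophoresis fluorescence; DMSO-normalised bidirectional fitting.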

[4] = target: Hepatocyte nuclear factor 6 (Homo sapiens) (UniProt Q9UBC0); assay: ATG_HNF6_CIS: Attagene CIS-FACTORIAL HepG2 Assay for human Hepatocyte Nuclear Factor 6 (HNF6) (AID 2282952); details: HepG2 Attagene cis-factorial HNF6 reporter transcription; actives raise or lower the signal
How it was run: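 Readout: fluorescent reporter-transcript fragments resolved by capillary electrophoresis after RT-PCR, reflecting endogenous factor activity in transfected HepG2. Exposure 24 h. Gain or loss of signal fitted bidirectionally against DMSO.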

[5] = target: Heat shock factor protein 1 (Homo sapiens) (UniProt Q00613); assay: ATG_HSE_CIS: Attagene CIS-FACTORIAL HepG2 Assay for human Heat Shock Transcription Factor 1 (HSE) (AID 2282953); details: HepG2 HSE cis-reporter, Attagene RNA transcription; actives raise or lower the signal
How it was run: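 Liver-derived HepG2 cells carry transiently introduced multiple reporter units governed by cis promoters. Reporter RNA measured 24 h post-dose through reverse transcription, PCR amplification, fluorescent labelling and capillary electrophoresis, normalised to DMSO.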

[6] = ATG_MRE_CIS: Attagene CIS-FACTORIAL HepG2 Assay for human Metal Responsive Element (MRE) (AID 2282954); details: HepG2 MRE cis-reporter transcription, Attagene multiplex; actives raise or lower the signal
How it was run: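 Cells were transfected with cis-promoter reporter transcription units, then dosed for 24 h. RNA was reverse-transcribed, amplified, fluorescently labelled and resolved by capillary electrophoresis, and activity was fitted in both directions relative to DMSO.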

[7] = ATG_PBREM_CIS: Attagene CIS-FACTORIAL HepG2 Assay for human Phenobarbital-responsive Enhancer Module (PBREM) (AID 2282955); details: HepG2 PBREM cis-reporter, Attagene multiplexed transcription; actives raise or lower the signal
How it was run: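 Readout: reporter mRNA, fluorescent RT-PCR fragments separated by capillary electrophoresis. System: HepG2 transiently transfected with cis-regulated reporter units. Exposure: 24 h. Analysis: bidirectional, DMSO baseline.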

[8] = target: Paired box protein Pax-6 (Homo sapiens) (UniProt P26367); assay: ATG_Pax6_CIS: Attagene CIS-FACTORIAL HepG2 Assay for human Paired Box 6 (PAX6) (AID 2282956); details: HepG2 CIS-FACTORIAL PAX6 reporter transcription, RNA readout; actives raise or lower the signal
How it was run: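 Values derive from bidirectional curve fitting of reporter mRNA signal relative to DMSO. HepG2 cells bearing transfected cis-regulated MRTUs were exposed for 24 h; transcripts were read by RT-PCR and capillary electrophoresis.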

[9] = ATG_PXRE_CIS: Attagene CIS-FACTORIAL HepG2 Assay for human Pregnane X Receptor Element (PXRE) (AID 2282957); details: HepG2 Attagene CIS-FACTORIAL PXRE reporter, mRNA; actives raise or lower the signal
How it was run: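 Read-out: fluorescence of reporter-specific RT-PCR products resolved by capillary electrophoresis, fitted bidirectionally relative to DMSO. Human HepG2 liver cells carried transfected cis-promoter reporter units and were exposed to chemicals for 24 h.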

[10] = ATG_PPRE_CIS: Attagene CIS-FACTORIAL HepG2 Assay for human Peroxisome Proliferator-activated Response Element (PPRE) (AID 2282958); details: HepG2 PPRE cis-element reporter, Attagene transcription factor profiling; actives raise or lower the signal
How it was run: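 After human HepG2 hepatoma cells were transiently transfected with cis-promoter reporter constructs, they were exposed to test chemicals for 24 hours. Reporter RNA was then reverse-transcribed, PCR-amplified, FAM-labeled, HpaI-digested and quantified by capillary electrophoresis.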

[11] = ATG_Sox_CIS: Attagene CIS-FACTORIAL HepG2 Assay for human SRY-box transcription factor (SOX) (AID 2282960); details: HepG2 Attagene cis-factorial SOX reporter, mRNA; actives raise or lower the signal
How it was run: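 Using transiently transfected HepG2 cells, reporter transcription driven by cis elements was assessed 24 h after dosing. Signal was fluorescence of capillary-separated RT-PCR products, with DMSO defining baseline activity.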

[12] = target: Transcription factor Sp1 (Homo sapiens) (UniProt P08047); assay: ATG_Sp1_CIS: Attagene CIS-FACTORIAL HepG2 Assay for human Specificity Protein 1 (Sp1) (AID 2282961); details: HepG2 Sp1 cis-reporter transcription, actives raise or lower the signal
How it was run: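 After transient transfection of HepG2 cells with cis-promoter reporter units and 24 h chemical treatment, reporter transcripts were quantified by RT-PCR and capillary electrophoresis fluorescence. Gain- and loss-of-signal fitted against DMSO.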

[13] = ATG_SREBP_CIS: Attagene CIS-FACTORIAL HepG2 Assay for human Sterol Regulatory Element Binding (SREBP) (AID 2282962); details: HepG2 Attagene cis-factorial SREBP reporter, mRNA; actives raise or lower the signal
How it was run: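 Values derive from bidirectional curve fitting with DMSO as baseline. The underlying measurement is reporter mRNA from cis-element-regulated units in transiently transfected HepG2, quantified by RT-PCR and capillary electrophoresis after 24 h exposure.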

[14] = target: Signal transducer and activator of transcription 3 (Homo sapiens) (UniProt P40763); assay: ATG_STAT3_CIS: Attagene CIS-FACTORIAL HepG2 Assay for human Signal Transducer and Activator of Transcription 3 (STAT3) (AID 2282963); details: HepG2, Attagene cis-factorial STAT3 reporter transcription; actives raise or lower the signal
How it was run: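 HepG2, MRTU-transfected, 24 h dosing. RNA → RT → PCR → FAM label → HpaI → CE. Bidirectional fit vs DMSO.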

[15] = ATG_TA_CIS: Attagene CIS-FACTORIAL HepG2 Assay for human TA Basal Promoter (AID 2282964); details: HepG2 Attagene CIS-factorial TA basal promoter reporter; actives raise or lower the signal
How it was run: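 Background internal-marker endpoint from a 52-component HepG2 cis-reporter panel. Cells treated 24 h; reporter transcripts quantified via RT-PCR and CE fluorescence against DMSO baseline.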

[16] = ATG_TCF_b_cat_CIS: Attagene CIS-FACTORIAL HepG2 Assay for human T-Cell-Factor with beta-catenin (TCF/b-cat) (AID 2282965); details: HepG2 TCF/beta-catenin cis-reporter transcription, actives raise or lower the signal
How it was run: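 In this cis-format system, transfected HepG2 cells report endogenous transcription factor activity. Readout after 24 h exposure is reporter transcript abundance from RT-PCR and capillary electrophoresis, analysed for gain or loss of signal versus DMSO.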

[17] = ATG_RORE_CIS: Attagene CIS-FACTORIAL HepG2 Assay for human RAR-related Orphan Receptor Element (RORE) (AID 2282959); details: HepG2 Attagene cis-factorial RORE reporter, mRNA; actives raise or lower the signal
How it was run: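 Measured here: transcript induction of a cis-regulated reporter in HepG2 cells transiently transfected via FuGene 6. After 24 h, RNA was processed by RT-PCR and fluorescent capillary electrophoresis; DMSO defined baseline activity.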

[18] = ATG_ISRE_CIS: Attagene CIS-FACTORIAL HepG2 Assay for human Interferon Regulatory Factor 1 (IRF1) binding to an Interferon-Stimulated Response Element (ISRE) (AID 2282948); details: HepG2 ISRE cis-reporter (Attagene), mRNA transcription readout; actives raise or lower the signal
How it was run: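 Signal reflects induction or loss of ISRE-linked reporter mRNA in transiently transfected HepG2 cells after a 24 h treatment, detected by fluorescent RT-PCR fragments on capillary electrophoresis and normalised to DMSO.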

[19] = ATG_M_06_CIS: Attagene CIS-FACTORIAL HepG2 Assay for M06 Transcription Factor (Internal Marker) (AID 2282950); details: HepG2 Attagene CIS-FACTORIAL M06 internal marker reporter; actives raise or lower the signal
How it was run: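 Cells (HepG2, transiently carrying cis-driven reporter units) receive chemical for 24 h before RNA isolation. Reporter cDNA is PCR-amplified, FAM-labelled by primer extension, HpaI-digested and sized on a capillary analyser.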

Measured: AC50

Paired box protein Pax-6 (Homo sapiens), sequence (P26367 whole entry, looked up): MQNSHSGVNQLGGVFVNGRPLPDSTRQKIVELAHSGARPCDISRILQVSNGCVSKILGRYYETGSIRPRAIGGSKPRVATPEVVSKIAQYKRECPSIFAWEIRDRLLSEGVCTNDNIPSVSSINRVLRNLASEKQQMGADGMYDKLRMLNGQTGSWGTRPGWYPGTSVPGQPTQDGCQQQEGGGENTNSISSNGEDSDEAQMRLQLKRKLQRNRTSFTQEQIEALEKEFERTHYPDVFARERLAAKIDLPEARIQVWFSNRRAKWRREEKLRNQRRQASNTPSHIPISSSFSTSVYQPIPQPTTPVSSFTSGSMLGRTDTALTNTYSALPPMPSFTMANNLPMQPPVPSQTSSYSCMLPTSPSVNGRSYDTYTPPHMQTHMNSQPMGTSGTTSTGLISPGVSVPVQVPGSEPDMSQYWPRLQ
Transcription factor Sp1 (Homo sapiens), sequence (P08047 whole entry, looked up): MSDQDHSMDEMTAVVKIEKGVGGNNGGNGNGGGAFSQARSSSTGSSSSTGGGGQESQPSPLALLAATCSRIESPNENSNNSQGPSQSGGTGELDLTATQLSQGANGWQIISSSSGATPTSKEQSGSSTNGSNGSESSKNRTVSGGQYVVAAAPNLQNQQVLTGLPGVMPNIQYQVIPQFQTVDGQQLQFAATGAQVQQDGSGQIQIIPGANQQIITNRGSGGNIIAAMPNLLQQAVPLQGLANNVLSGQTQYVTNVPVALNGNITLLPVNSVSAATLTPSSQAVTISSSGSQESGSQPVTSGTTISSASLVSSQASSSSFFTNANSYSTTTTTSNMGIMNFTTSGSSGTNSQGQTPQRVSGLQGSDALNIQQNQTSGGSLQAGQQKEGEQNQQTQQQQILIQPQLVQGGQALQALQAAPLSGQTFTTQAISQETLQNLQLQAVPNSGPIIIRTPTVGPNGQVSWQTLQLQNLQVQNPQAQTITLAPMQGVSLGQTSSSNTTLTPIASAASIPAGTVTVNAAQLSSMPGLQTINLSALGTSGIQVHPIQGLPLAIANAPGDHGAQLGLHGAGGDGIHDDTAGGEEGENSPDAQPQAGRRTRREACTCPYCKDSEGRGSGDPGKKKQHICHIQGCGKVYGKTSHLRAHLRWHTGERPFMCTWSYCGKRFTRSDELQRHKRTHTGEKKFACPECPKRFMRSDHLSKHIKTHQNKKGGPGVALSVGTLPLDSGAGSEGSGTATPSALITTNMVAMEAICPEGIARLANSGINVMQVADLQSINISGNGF
Heat shock factor protein 1 (Homo sapiens), sequence (Q00613 whole entry, looked up): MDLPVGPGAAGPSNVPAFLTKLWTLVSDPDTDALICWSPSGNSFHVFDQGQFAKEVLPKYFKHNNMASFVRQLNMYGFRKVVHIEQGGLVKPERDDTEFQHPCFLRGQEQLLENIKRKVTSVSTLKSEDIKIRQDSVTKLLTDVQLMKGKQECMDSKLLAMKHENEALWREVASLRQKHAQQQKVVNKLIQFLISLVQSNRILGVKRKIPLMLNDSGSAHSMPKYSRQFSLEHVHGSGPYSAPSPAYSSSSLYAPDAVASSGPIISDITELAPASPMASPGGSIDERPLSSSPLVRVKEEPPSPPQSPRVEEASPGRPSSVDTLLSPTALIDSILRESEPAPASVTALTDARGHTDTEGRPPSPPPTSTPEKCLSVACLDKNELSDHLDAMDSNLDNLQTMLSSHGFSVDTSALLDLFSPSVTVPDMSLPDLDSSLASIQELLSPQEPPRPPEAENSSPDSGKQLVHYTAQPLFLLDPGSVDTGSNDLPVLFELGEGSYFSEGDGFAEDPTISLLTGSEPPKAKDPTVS
Hepatocyte nuclear factor 6 (Homo sapiens), sequence (Q9UBC0 whole entry, looked up, the tested form may be a part): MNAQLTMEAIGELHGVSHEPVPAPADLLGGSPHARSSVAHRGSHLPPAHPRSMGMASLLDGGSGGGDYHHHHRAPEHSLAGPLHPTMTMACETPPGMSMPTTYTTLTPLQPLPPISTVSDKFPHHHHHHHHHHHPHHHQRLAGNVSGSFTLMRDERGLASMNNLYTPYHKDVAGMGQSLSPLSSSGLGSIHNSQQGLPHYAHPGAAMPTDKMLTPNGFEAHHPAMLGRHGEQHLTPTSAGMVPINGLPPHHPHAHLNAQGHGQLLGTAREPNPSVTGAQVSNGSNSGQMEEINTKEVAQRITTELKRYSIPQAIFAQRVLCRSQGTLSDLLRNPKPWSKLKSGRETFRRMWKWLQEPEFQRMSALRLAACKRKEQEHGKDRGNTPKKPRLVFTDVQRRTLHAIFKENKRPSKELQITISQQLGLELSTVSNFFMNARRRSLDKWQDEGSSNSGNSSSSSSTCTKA
Hypoxia-inducible factor 1-alpha (Homo sapiens), sequence (Q16665 whole entry, looked up): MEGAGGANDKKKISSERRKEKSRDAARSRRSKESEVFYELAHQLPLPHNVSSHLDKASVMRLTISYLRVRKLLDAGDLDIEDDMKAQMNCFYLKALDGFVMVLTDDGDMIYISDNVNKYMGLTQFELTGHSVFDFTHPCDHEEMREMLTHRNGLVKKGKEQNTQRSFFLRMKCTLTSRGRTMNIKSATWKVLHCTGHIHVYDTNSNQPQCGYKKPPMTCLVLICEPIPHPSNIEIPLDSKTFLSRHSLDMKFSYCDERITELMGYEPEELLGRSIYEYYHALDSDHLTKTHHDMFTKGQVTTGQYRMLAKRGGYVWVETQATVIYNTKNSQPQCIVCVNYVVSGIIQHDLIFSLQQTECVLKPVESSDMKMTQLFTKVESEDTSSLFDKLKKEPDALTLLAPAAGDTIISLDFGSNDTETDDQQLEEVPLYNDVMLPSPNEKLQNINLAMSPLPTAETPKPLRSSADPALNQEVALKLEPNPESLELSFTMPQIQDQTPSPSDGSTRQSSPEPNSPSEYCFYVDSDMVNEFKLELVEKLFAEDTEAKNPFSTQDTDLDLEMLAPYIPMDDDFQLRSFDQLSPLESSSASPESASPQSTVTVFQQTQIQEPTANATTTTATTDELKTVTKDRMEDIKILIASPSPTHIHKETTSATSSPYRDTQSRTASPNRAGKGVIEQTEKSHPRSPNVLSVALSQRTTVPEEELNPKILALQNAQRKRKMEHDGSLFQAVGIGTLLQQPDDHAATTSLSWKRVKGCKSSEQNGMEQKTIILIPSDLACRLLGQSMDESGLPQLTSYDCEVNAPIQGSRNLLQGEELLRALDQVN
Signal transducer and activator of transcription 3 (Homo sapiens), sequence (P40763 whole entry, looked up): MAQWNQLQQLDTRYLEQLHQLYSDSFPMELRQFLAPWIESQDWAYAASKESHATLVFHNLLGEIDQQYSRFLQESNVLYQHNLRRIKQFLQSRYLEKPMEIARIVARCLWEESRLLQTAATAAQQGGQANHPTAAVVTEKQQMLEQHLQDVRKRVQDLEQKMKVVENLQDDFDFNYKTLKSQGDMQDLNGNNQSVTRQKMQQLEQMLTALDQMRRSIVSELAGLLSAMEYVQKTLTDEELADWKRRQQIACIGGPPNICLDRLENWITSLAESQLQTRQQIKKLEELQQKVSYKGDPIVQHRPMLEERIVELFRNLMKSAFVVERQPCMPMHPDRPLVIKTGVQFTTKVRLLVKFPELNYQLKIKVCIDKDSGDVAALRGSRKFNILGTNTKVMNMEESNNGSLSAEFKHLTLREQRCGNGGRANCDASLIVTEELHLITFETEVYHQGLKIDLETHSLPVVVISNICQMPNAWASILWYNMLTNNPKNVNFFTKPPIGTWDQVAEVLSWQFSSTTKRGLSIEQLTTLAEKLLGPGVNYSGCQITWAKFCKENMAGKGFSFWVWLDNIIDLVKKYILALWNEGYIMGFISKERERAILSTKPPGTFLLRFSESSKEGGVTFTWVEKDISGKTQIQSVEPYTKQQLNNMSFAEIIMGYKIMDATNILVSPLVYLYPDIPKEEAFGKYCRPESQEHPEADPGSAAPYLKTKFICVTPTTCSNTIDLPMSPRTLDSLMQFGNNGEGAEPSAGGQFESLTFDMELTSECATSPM

CNC(=O)Oc1cccc2c1OC(C)(C)C2
active: [9] 17.1 µM
not listed: [17] | [18] | [19]
inactive: all other assays above

COC(=O)c1ccccc1N
active: [9] 100 µM
not listed: [18] | [19]
inactive: all other assays above

[As]#[In]
active: [9] 49.9 µM
not listed: [10] | [11] | [18] | [19]
inactive: all other assays above

Clc1ccc(Cl)c(Cl)c1
active: [9] 58.4 µM
not listed: [1] | [5] | [11] | [19]
inactive: all other assays above

O=C(Nc1ccccc1)c1ccccc1I
active: [9] 6.15 µM | [13] 42.1 µM
not listed: [10] | [11] | [18]
inactive: all other assays above

CCCCCCCCCCCCCN1CC(C)OC(C)C1 (stereo unspecified)
active: [9] 8 µM
not listed: [7] | [10] | [16] | [18]
inactive: all other assays above

Brc1ccc(Oc2ccccc2)cc1
active: [12] 100 µM | [13] 149 µM
not listed: [7] | [11] | [18] | [19]
inactive: all other assays above

CC(C)(C)OOC(=O)c1ccccc1
active: [6] 147 µM | [8] 149 µM | [9] 100 µM
not listed: [10] | [11] | [18] | [19]
inactive: all other assays above

Cc1ccc([N+](=O)[O-])cc1
not listed: [10] | [18] | [19]
inactive: all other assays above

O=Cc1ccco1
not listed: [1] | [7] | [10] | [11] | [16]
inactive: all other assays above

Cc1ccc(N)c(N)c1
active: [6] 29.1 µM | [17] 31.2 µM
not listed: [10] | [11] | [16] | [18]
inactive: all other assays above

c1ccc2c(c1)oc1ccccc12
not listed: [10] | [17] | [18] | [19]
inactive: all other assays above

N#CC(Br)(Br)C(N)=O
active: [9] 100 µM | [13] 169 µM
not listed: [1] | [7] | [16]
inactive: all other assays above

Cn1cc(-c2ccccc2)c(=O)c(-c2cccc(C(F)(F)F)c2)c1
active: [9] 4.31 µM | [16] 100 µM
not listed: [10] | [11] | [18]
inactive: all other assays above
